TWEAK-Fn14 inh: TWEAK-Fn14 signaling inhibition. hit rate 2% among 360,000. inhibition, % at 10 µM. TWEAK-stimulated Fn14 reporter cells, luciferase luminescence, 8 h; in the data active = inhibition above about 50%
TROY NFkB inh: inhibitors of TROY-dependent NF-kB signaling. Q293 LMP1-TROYcd NF-kB luciferase reporter, 4 h. inhibition, % at 10 µM. hit rate 0.98% among 360,000. AID 1347056;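 active = compounds whose plate-normalised and pattern-corrected inhibition of the luciferase reporter signal at the single screening dose is 50% or more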
HSP90 refold inh: HSP90 refolding inhibition in rabbit reticulocyte lysate | hit rate 0.91% among 290,000 | luciferase refolding luminescence, 3 h | inhibition, % at 5.6 µM | AID 1789;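 active = inhibition above the screen-wide mean plus 3 SD, computed separately per campaign, cut at about 16% in these data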;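 also: inhibitors lower the luminescence because luciferase stays unfolded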
LGR2 inh: inhibitors of bursicon-induced Drosophila LGR2 receptor cAMP signaling | HEK293 LGR2, CRE-luciferase, bursicon-stimulated, 4 h | inhibition, % at 9.99 µM | hit rate 0.35% among 380,000 | AID 720647;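 active = drop in luminescence signal, shown as inhibition above about 50% in the replicate tests, limit read from the data, passing the limit was not always enough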;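 also: agonist challenge used bursicon conditioned medium at about half maximal strength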
Large screens that a line does not name were inactive; ! = a repeat was not active. An excerpt weighted towards active compounds, which were near 2.2% of everything screened.

Cc1ccc(-c2nc(N)sc2-c2ccccc2)cc1C	TWEAK-Fn14 inh 86, TROY NFkB inh 53
COc1ccccc1NC(=O)N(Cc1cccs1)Cc1cc2cc3c(cc2[nH]c1=O)OCO3	TWEAK-Fn14 inh 67
Cc1nc(-c2ccc(C(=O)Nc3cccc(Br)c3)cc2)cs1	TWEAK-Fn14 inh 66
CC1(C)CC(=O)C2=C(C1)c1c(ccc3ccccc13)NC2c1cc([N+](=O)[O-])cc([N+](=O)[O-])c1O (stereo not drawn)	TROY NFkB inh 53.3
CC(C)c1ccc(N=c2c([N+](=O)[O-])nn(-c3ccc4c(c3)OCCO4)n2O)cc1	none
CC(C)CC#Cc1ccc([C@H]2[C@H](CO)N3C(=O)CN(S(=O)(=O)c4ccccc4)C[C@@H]23)cc1	none (no result: TWEAK-Fn14 inh, TROY NFkB inh, HSP90 refold inh)
O=C(Cc1ccccc1)NNC(=O)Nc1cccc(Cl)c1	none (no result: LGR2 inh)
O=C(Nc1ccc(N2CCCCC2)cc1)c1cncc(Br)c1	none (no result: LGR2 inh)
O=C1NC[C@H](c2ccccc2)OC(=O)[C@@H](Cc2ccc(F)cc2)C/C=C\C[C@H]1CC(=O)N(CCO)Cc1ccccc1	LGR2 inh 61 (no result: HSP90 refold inh)
CCOc1ccc(C(=O)N2CCCC(c3nc(-c4cccs4)no3)C2)cc1 (stereo not drawn)	TWEAK-Fn14 inh 62.8, TROY NFkB inh 63.6
O=[N+]([O-])c1c(NCCCO)cc(SCc2ccco2)c2nonc12	none
O=C(Nc1ccc(OCC(F)(F)C(F)F)c(C(F)(F)F)c1)c1ccc(Cl)cc1	TWEAK-Fn14 inh 77, TROY NFkB inh 52 (no result: LGR2 inh)
CCC(CC)C(=O)N1CCCC(c2nc(-c3cccs3)no2)C1 (stereo not drawn)	none (no result: LGR2 inh)
CCCCCCCCCCCCCCCC[n+]1cccc(C(=O)N(CC)CC)c1	TROY NFkB inh 57!
O=C(CCl)N(c1ccccc1)C1CCCCC1	LGR2 inh 94.1
CNC[C@H]1OCCCC[C@@H](C)Oc2ccc(NS(=O)(=O)c3ccc(C)cc3)cc2C(=O)N([C@@H](C)CO)C[C@@H]1C	none (no result: TWEAK-Fn14 inh, TROY NFkB inh, HSP90 refold inh)
Cc1cc2c3c(c1)C(C)(c1ccccc1)CC(C)(C)N3C(=O)C21C(C#N)=C(N)OC2=C1C(=O)CC(C)(C)C2 (stereo not drawn)	none (no result: LGR2 inh)
CC12CCC(=O)C=C1CCC1C2CCC2(C)C(c3csc(N)n3)CCC12 (stereo not drawn)	TWEAK-Fn14 inh 57, TROY NFkB inh 51 (no result: HSP90 refold inh)
O=C(NCc1ccccc1)C(=O)Nc1nc(C23CC4CC(CC(C4)C2)C3)cs1	none
C[C@H](CO)N1C[C@H](C)[C@H](CN(C)Cc2ccc(C(F)(F)F)cc2)Oc2c(NC(=O)C3CC3)cccc2C1=O	none (no result: TWEAK-Fn14 inh, TROY NFkB inh, HSP90 refold inh)
CCOc1cc(CNc2ccc(N3CCOCC3)cc2)cc(Br)c1OCC	none
C[C@H](CO)N1C[C@H](C)[C@@H](CN(C)C)Oc2ccc(NC(=O)CCN3CCOCC3)cc2C1=O	none (no result: TWEAK-Fn14 inh, TROY NFkB inh, HSP90 refold inh)
CC(=O)Cn1ncc(Br)c(Br)c1=O	TWEAK-Fn14 inh 86.1, TROY NFkB inh 64.8, LGR2 inh 106.1
CCOc1ccc(N(CC(=O)OC)S(=O)(=O)c2ccc3c(c2)n(C)c(=O)c(=O)n3C)cc1	TWEAK-Fn14 inh 80
CC(=O)OCCCNc1cc(Sc2ccc(C)cc2)c2nonc2c1[N+](=O)[O-]	TWEAK-Fn14 inh 80, TROY NFkB inh 64, LGR2 inh 51
CN(C)CC(=O)N[C@@H]1CC[C@@H](CCNS(=O)(=O)c2ccccc2)O[C@H]1CO	none (no result: TWEAK-Fn14 inh, TROY NFkB inh, HSP90 refold inh)
COc1ccc(C[C@H]2CN3C(=NC[C@@H]3Cc3ccccc3)N2CCNC(=O)CCC2CCCCC2)cc1	LGR2 inh 82
CCCCN1/C(=C/c2ccc3ccccc3[n+]2CC)Sc2ccccc21	TWEAK-Fn14 inh 66 (no result: LGR2 inh)
C[C@@H]1ON(C)[C@H]2C[C@H]3c4[nH]c5ccc(-c6ccc7c(c6)OCO7)cc5c4CCN3C[C@@H]12	TWEAK-Fn14 inh 85 (no result: HSP90 refold inh)
COC(=O)NC(=C(Cl)Cl)S(=O)(=O)c1ccccc1	TWEAK-Fn14 inh 69
COc1ccccc1CCn1cnc(-c2ccccc2)c1CC(C)C	LGR2 inh 52 (no result: TWEAK-Fn14 inh, TROY NFkB inh, HSP90 refold inh)
COc1ccc(-c2oc(=O)c3cc(OC)c(OC)cc3c2/C=C/c2ccc(OC(C)=O)cc2)cc1	none (no result: HSP90 refold inh)
C[C@H]1CCCCO[C@@H](CN(C)S(=O)(=O)c2ccccc2)[C@@H](C)CN([C@@H](C)CO)C(=O)c2cc(NS(=O)(=O)c3ccc(F)cc3)ccc2O1	none (no result: TWEAK-Fn14 inh, TROY NFkB inh, HSP90 refold inh)
O=C1/C(=N\S(=O)(=O)c2cccs2)C([n+]2ccccc2)=C([O-])c2ccccc21	TROY NFkB inh 83.3, LGR2 inh inconclusive
COc1cc(-c2nc(-c3cccnc3)no2)cc(OC)c1OC	none
O=C(Nc1ccc(S(=O)(=O)N2CCOCC2)cc1)c1ccc(CN2CCc3ccccc3C2)cc1	none (no result: TWEAK-Fn14 inh, TROY NFkB inh, LGR2 inh)
O=C(Nc1ccc(S(=O)(=O)N2CCCC2)cc1)c1ccc(CN2CCc3ccccc3C2)cc1	TWEAK-Fn14 inh 68
COc1cc(OC)c(C(=O)O/N=C(\N)c2ccccn2)cc1OC	none
C[C@@H]1CN([C@@H](C)CO)S(=O)(=O)c2ccc(C#C[C@@H](C)O)cc2O[C@@H]1CN(C)C(=O)C1CCCCC1	none (no result: TWEAK-Fn14 inh, TROY NFkB inh, HSP90 refold inh)
Cc1ccc(C(=O)NC(=C(Cl)Cl)S(=O)(=O)c2ccccc2)cc1	TWEAK-Fn14 inh 84
O=C(COC(=O)c1cc(S(=O)(=O)Nc2ccccc2Cl)ccc1O)Nc1nc2ccccc2s1	TROY NFkB inh 60.1
Cc1cccc(NC(=O)CNC(=O)CSc2ncccn2)c1C	none (no result: HSP90 refold inh)
O=c1cc(-c2ccccc2Cl)oc2c([N+](=O)[O-])c(O)cc(O)c12	TWEAK-Fn14 inh 96, TROY NFkB inh 52, LGR2 inh 70
COc1ccc(S(=O)(=O)Nc2ccc3c(c2)C(=O)N([C@H](C)CO)C[C@H](C)[C@H](CN(C)Cc2ccccc2)OCCCC[C@@H](C)O3)cc1	none (no result: TWEAK-Fn14 inh, TROY NFkB inh, HSP90 refold inh)

Screening data (PubChem BioAssay)
